Laboratory results: PubChem BioAssay (NCATS)
Records with an inconclusive call do not appear. A call without a number means that no potency is given here. Calls of active or inactive are those of the source. Calls come from the whole dose curve; as a rule, active = well fitted inhibition curve with a large enough effect; inconclusive = small, poorly fitted or top-dose-only effect; inactive = flat fitted curve, though single readings scatter.

Key:
Assay in all cases: qHTS profiling for inhibitors of Plasmodium falciparum proliferation (AID 504749); note: nearly all actives have a fitted effect of over 60% in size
Conditions in all cases: P. falciparum in erythrocytes, SYBR Green DNA, 72 h; series mostly up to 28.7 µM
[1] = test system: C2A
Summary of the method: (§1)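 Each compound contacts P. falciparum-infected red blood cells for 72 h at 37 C; lysis buffer (Tris, EDTA, saponin, Triton X, SYBR Green I) is added and fluorescence measured next morning; values normalized to controls.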

[2] = test system: CP185
Summary of the method: as §1

[3] = test system: CP191
Summary of the method: as §1

[4] = test system: CP192
Summary of the method: as §1

[5] = test system: CP194
Summary of the method: as §1

[6] = test system: CP201
Summary of the method: as §1

[7] = test system: CP203
Summary of the method: as §1

[8] = test system: CP211
Summary of the method: as §1

[9] = test system: CP215
Summary of the method: as §1

[10] = test system: CP217
Summary of the method: as §1

[11] = test system: CP237
Summary of the method: as §1

[12] = test system: CP238
Summary of the method: as §1

[13] = test system: CP250
Summary of the method: as §1

[14] = test system: CP252
Summary of the method: as §1

[15] = test system: CP256
Summary of the method: as §1

[16] = test system: CP260
Summary of the method: as §1

[17] = test system: CP262
Summary of the method: as §1

[18] = test system: CP265
Summary of the method: as §1

[19] = test system: CP266
Summary of the method: as §1

[20] = test system: CP247
Summary of the method: as §1
Potency is the fitted concentration of half-maximal effect.

Structure (SMILES)	Potency [1]	Potency [2]	Potency [3]	Potency [4]	Potency [5]	Potency [6]	Potency [7]	Potency [8]	Potency [9]	Potency [10]	Potency [11]	Potency [12]	Potency [13]	Potency [14]	Potency [15]	Potency [16]	Potency [17]	Potency [18]	Potency [19]	Potency [20]
COC(C(=O)C(O)C(C)O)C1Cc2cc3cc(OC4CC(OC5CC(O)C(O)C(C)O5)C(O)C(C)O4)c(C)c(O)c3c(O)c2C(=O)C1OC1CC(OC2CC(OC3CC(C)(O)C(O)C(C)O3)C(O)C(C)O2)C(O)C(C)O1 (configuration not stated)	0.251 µM (active)	0.251 µM (active)	0.224 µM (active)	3.01 µM (active)	3.01 µM (active)	2.69 µM (active)	3.01 µM (active)	2.69 µM (active)	2.39 µM (active)	0.282 µM (active)	0.1 µM (active)	0.251 µM (active)	0.251 µM (active)	0.251 µM (active)	0.316 µM (active)	0.126 µM (active)	2.13 µM (active)	0.355 µM (active)	2.13 µM (active)	–
O=S(=O)(O)O	inactive	inactive	inactive	inactive	inactive	inactive	inactive	inactive	–	inactive	inactive	inactive	inactive	inactive	inactive	inactive	inactive	inactive	–	inactive
CC(C(=O)O)c1ccc(N2Cc3ccccc3C2=O)cc1 (configuration not stated)	inactive	inactive	inactive	inactive	inactive	inactive	inactive	inactive	inactive	inactive	inactive	inactive	inactive	inactive	inactive	inactive	inactive	inactive	inactive	inactive
Cc1cn([C@H]2C[C@H](O)[C@@H](CO)O2)c(=O)[nH]c1=O	inactive	inactive	inactive	inactive	inactive	inactive	inactive	inactive	inactive	inactive	inactive	inactive	inactive	inactive	inactive	–	inactive	inactive	inactive	inactive
CCCC(=O)O[C@]1(C(=O)CCl)[C@H](C)C[C@@H]2[C@H]3CCC4=CC(=O)C=C[C@]4(C)[C@@]3(F)C(=O)C[C@@]21C	3.55 µM (active)	3.16 µM (active)	0.891 µM (active)	4.78 µM (active)	3.01 µM (active)	3.79 µM (active)	4.78 µM (active)	1.51 µM (active)	3.79 µM (active)	3.16 µM (active)	3.55 µM (active)	3.98 µM (active)	1.58 µM (active)	3.16 µM (active)	0.794 µM (active)	2.82 µM (active)	1.69 µM (active)	2.82 µM (active)	3.38 µM (active)	2 µM (active)
C=C1C(=CC=C2CCC[C@@]3(C)[C@@H]2CC[C@H]3[C@H](C)CCCC(C)C)C[C@@H](O)C[C@@H]1O	10 µM (active)	–	11.2 µM (active)	inactive	inactive	inactive	inactive	inactive	inactive	–	–	–	–	–	–	–	inactive	11.2 µM (active)	inactive	–
CC[C@@]1(O)C(=O)OCc2c1cc1n(c2=O)Cc2cc3c([N+](=O)[O-])cccc3nc2-1	7.94 µM (active)	8.91 µM (active)	11.2 µM (active)	–	12 µM (active)	–	–	–	13.5 µM (active)	10 µM (active)	3.98 µM (active)	8.91 µM (active)	12.6 µM (active)	–	11.2 µM (active)	3.55 µM (active)	–	7.94 µM (active)	–	11.2 µM (active)
O=C(Nc1cccc(C(F)(F)F)c1)c1cc(Br)cc(Br)c1O	–	–	–	–	–	–	15.1 µM (active)	12 µM (active)	12 µM (active)	8.91 µM (active)	–	–	–	–	–	–	–	–	–	8.91 µM (active)
O=S(=O)(O)c1cc(O)c2c(N=Nc3ccc(Nc4ccccc4)c4c(S(=O)(=O)O)cccc34)cc(S(=O)(=O)O)cc2c1	inactive	–	–	–	–	–	inactive	–	–	–	inactive	inactive	–	–	–	–	–	–	–	–
CCOC(=O)C1=CC2(CC)CCCN3CCc4c(n1c1ccccc41)C32 (configuration not stated)	10 µM (active)	8.91 µM (active)	8.91 µM (active)	–	–	–	–	–	–	11.2 µM (active)	–	8.91 µM (active)	–	11.2 µM (active)	6.31 µM (active)	–	–	11.2 µM (active)	–	–
CC1=C(/C=C/C(C)=C/C=C/C(C)=C/CO)C(C)(C)CCC1	–	–	–	inactive	inactive	inactive	–	inactive	–	10 µM (active)	–	–	–	10 µM (active)	–	–	inactive	–	inactive	–
Clc1cc(Cl)c(OCC#CI)cc1Cl	8.91 µM (active)	–	–	inactive	–	–	–	–	–	–	–	–	11.2 µM (active)	–	–	–	–	10 µM (active)	–	7.08 µM (active)
CCCCCCOc1ccc(C(=N)N(CCCC)CCCC)c2ccccc12	11.2 µM (active)	10 µM (active)	4.47 µM (active)	19 µM (active)	–	16.9 µM (active)	–	–	–	7.94 µM (active)	11.2 µM (active)	–	8.91 µM (active)	10 µM (active)	–	4.47 µM (active)	–	–	–	10 µM (active)
CCCCC(CC)COC(=O)CC(C(=O)OCC(CC)CCCC)S(=O)(=O)O (configuration not stated)	–	–	–	inactive	inactive	inactive	inactive	inactive	inactive	–	–	–	–	–	–	–	inactive	–	inactive	–
O=C(O)c1cc(O)c2c(c1)[O][Bi][O]2	inactive	inactive	inactive	inactive	inactive	inactive	–	inactive	–	inactive	inactive	inactive	inactive	inactive	inactive	inactive	inactive	inactive	–	inactive
CC(C)N=c1cc2n(-c3ccc(Cl)cc3)c3ccccc3nc-2cc1Nc1ccc(Cl)cc1	inactive	inactive	inactive	–	inactive	inactive	inactive	inactive	inactive	inactive	–	inactive	inactive	inactive	inactive	–	inactive	inactive	–	inactive
CCN(CC)CCOc1ccc(-c2nc3cc(Cl)ccc3s2)cc1	–	inactive	–	inactive	inactive	inactive	inactive	inactive	inactive	inactive	–	inactive	inactive	inactive	inactive	–	inactive	inactive	inactive	–
